VACV mCherry inh: vaccinia inhibition (mCherry reporter); Vaccinia virus mCherry reporter infection, fluorescence; Potency, µM (titrated, usually from 36.5 µM), for inactives: at the top dose activity change, negative = inhibition, most hits filed as inhibitors; 310,000 tested, 0.63% active; calls by dose curve; tested in A549 cells; further: nearly all actives have a fitted effect of over 35% in size
AMA1 RON2 block: AMA1-RON2 (P. falciparum) interaction inhibition; 360,000 tested, 0.2% active; AlphaScreen AMA1-biotinylated RON2 peptide binding; Potency, µM (series often up to 58.2 µM), without a hit: at the highest dose activity change, negative = inhibition, usual class: inhibitors;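 further: 0% = vehicle wells and -100% = peptide control; nearly all actives have a fitted effect of over 45% in size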
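AMA1 (3D7) with his tag at 25 nM final met compounds first, then biotinylated RON2 peptide at 25 nM; detection used donor plus acceptor beads, 10 µg/mL apiece, read by AlphaScreen after 30 min at room temperature.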
Vaccinia Venus: inhibitors of vaccinia virus (Venus reporter). Vaccinia virus Venus reporter expression, fluorescence. Potency, µM (highest dose often 36.5 µM), for inactives: at the top dose activity change, negative = inhibition, hits mostly inhibitors. 330,000 tested, 0.46% active. AID 720580; calls by dose curve; tested in A549 cells; further: nearly all actives have a fitted effect of over 30% in size
Pf growth 96h: inhibits malaria parasite growth, 96 h; P. falciparum luciferase reporter growth, 96 h; Potency, µM (titrated, usually from 28.7 µM), inactives show at the highest dose activity change, negative = inhibition, most hits filed as inhibitors; 320,000 tested, 6.9% active; AID 504834
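Delayed-death screen, second-generation endpoint: infected erythrocytes, 2% hematocrit, 0.05% parasitemia final; 96 hours at 37 C, 5% CO2; luciferase detection reagent; luminescence decrease equals reduced growth.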
Pf growth 48h: P. falciparum growth inhibition at 48 hours (one generation). P. falciparum luciferase growth in erythrocytes, 48 h. Potency, µM (highest dose often 28.7 µM), for inactives: at the highest dose activity change, negative = inhibition, most hits filed as inhibitors. 310,000 tested, 5.9% active
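In quantitative HTS format, infected erythrocytes bearing luciferase-reporter parasites were treated for a single generation at 37 C. Luminescence after adding detection reagent served as the growth measure.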
Starred values were filed as active, the others as inactive; i = inactive; ? = inconclusive; nt = no result given; [ ] = dose if it differs, or a comment. A selection: hits, their analogues and other compounds. The true share with any hit is near 8.7%. Unless noted, the call rests on the fitted dose curve; in most records, active means well fitted curve in the direction sought with a large enough effect; inconclusive means small, poorly fitted or top-dose-only effect, or another doubt; inactive means no such curve, though single readings can be large; an effect the other way counts as inactive or inconclusive. Unless noted, on the % scale 0 is the no-effect control and ±100 the full control effect; potency means the concentration at half of the fitted maximal effect.

SMILES	VACV mCherry inh	AMA1 RON2 block	Vaccinia Venus	Pf growth 96h	Pf growth 48h
CC(C)CN1C(=O)c2ccc(NC(=O)c3cccs3)cc2C1=O	-24%	-2%	-18%	nt	8.3µM*
CN(C)c1ccc(Nc2ncnc3sc4c(c23)CCCC4)cc1	?	nt	-12%	nt	nt
CCOCCCNC(=O)Cn1ncc2c([nH]c3ccc(C)cc32)c1=O	-14%	nt	-19%	nt	nt
Cc1nn(-c2ccccc2C(=O)O)c(=O)c2ccccc12	nt	-7%	nt	0%	3%
CC(C)N1C[C@@H](Sc2ccccn2)C[C@H]1C(=O)Nc1ccc2c(c1)Nc1ccccc1CC2	-10%	nt	7%	nt	nt
Cc1ccc(S(=O)(=O)N2CCN(c3ccc([N+](=O)[O-])c(NCCN4CCOCC4)c3)CC2)cc1	-12%	-27%	-18%	0%	?
CCCCN1C(N)=NC[C@@H]1Cc1ccc(O)cc1	-16%	2%	-6%	4.1µM*	10µM*
Cc1ccc(C)c(NC(=O)C(OC(=O)c2ccc(NC(=O)CC#N)cc2)c2ccccc2)c1 (configuration not stated)	i	-12%	-11%	?	10µM*
COc1ccc(CCN2C(=S)NC3CC2(C)Oc2ccc([N+](=O)[O-])cc23)cc1OC (configuration not stated)	nt	19%	nt	12µM*	nt
CCOC(=O)c1c(C)[nH]c(C(=O)OCC(=O)Nc2ccc(OCC)cc2)c1C	nt	-6%	nt	nt	37%
COC(=O)[C@@H]1CCCN1Cc1ccc2c(c1)CN(Cc1cccn1-c1ccc(Cl)cn1)CCO2	5%	nt	1%	nt	nt
O=C(Cc1ccccc1)N1CCN(S(=O)(=O)c2cccc([N+](=O)[O-])c2)CC1	i	0%	-6%	25%	1%
O=C1CCc2cc(-c3csc(-c4ccc(O)cc4)n3)ccc2N1	-25%	nt	-10%	nt	nt
CCC(C(=O)Nc1ccccc1OC)n1c(C(=O)OC)cc2ccsc21 (configuration not stated)	-1%	49%	-6%	?	12µM*
Cc1cccc(CCNC(=O)c2cc(=O)[nH]c3ccc(Br)cc23)c1	nt	nt	nt	10µM*	18%
CCC1(C2CCN(C(=O)c3cc(F)ccc3F)CC2)NC(=O)N(CCc2scnc2C)C1=O (configuration not stated)	-5%	nt	21%	nt	nt
Cc1ccc(-c2csc(NC(=O)c3ccco3)n2)cc1C	i	-15%	-23%	0.59µM*	20%
Cc1ccc(C(=O)Nc2cccc(S(=O)(=O)N3CCCCC3)c2)cc1S(=O)(=O)N1CCOCC1	nt	-3%	nt	nt	nt
CN1CCN(c2ccc(-c3cc(O)c4ncccc4c3)cc2)CC1	nt	nt	nt	2.6µM*	2.6µM*
COc1ccc2cc(C(c3nnnn3Cc3ccc(F)cc3)N3CCCCCC3)c(=O)[nH]c2c1 (configuration not stated)	nt	-6%	nt	nt	12µM*
Cn1c2ccccc2c(=O)c2ccc(F)cc21	38%	17%	9%	?	-25%
COC(=O)c1ccc(C2Nc3c(C)cc(C)cc3C3C=CCC32)cc1 (configuration not stated)	-6%	nt	-4%	nt	nt
Cc1nn(-c2ccccc2)c(C)c1/C=N\N1CCN(c2ccc(Cl)cc2)CC1	nt	-5%	-7%	?	13µM*
C[C@H]1C[C@@H]2[C@@H]([C@@H](O)C[C@@]3(C)[C@H]2CC[C@]3(O)C(=O)CO)[C@@]2(C)C=CC(=O)C=C12	nt	nt	nt	?	-16%[12.8 µM]
COc1cccc(-n2c(-c3ccco3)nc3c(cnn3-c3ccccc3C)c2=O)c1	-14%	nt	-3%	nt	nt
SMILES	VACV mCherry inh	AMA1 RON2 block	Vaccinia Venus	Pf growth 96h	Pf growth 48h
O=C(c1cc(Cl)cc(Cl)c1)N1CCN(c2cc(C(F)(F)F)nc3ccccc23)CC1	nt	11%	nt	1.3µM*	3.7µM*
CC(Oc1ccc2c3c(c(=O)oc2c1)CCC3)C(=O)NCc1cccnc1 (configuration not stated)	-13%	26%	-9%	?	6%
O=C(Cc1ccc2c(c1)OCCO2)Nc1cc(Cl)ccc1N1CCOCC1	-10%	15%	-7%	?	12µM*
CCCNC(=O)CN(C)S(=O)(=O)c1c(C)cc(C)cc1C	nt	-6%	4%	10µM*	7.4µM*
COc1ccc(-c2nnc(SCC(=O)N3CCCC3)o2)cc1	7%	6%	-2%	-18%	83%
Cc1ccc(OCC(=O)NC2CCS(=O)(=O)C2)c(C)c1 (configuration not stated)	i	8%	-15%	5.9µM*	8%

From PubChem BioAssay
